Screens as filed in PubChem BioAssay.
CYP2C19 act – human CYP2C19 activators, primary screen, biochemical, luminescence; AID 1025, 2008; activation factor at 5 µM; recombinant CYP2C19, luciferin-H EGE luminescence; hits give high values; 0 = fully inhibited enzyme, 1 = untreated enzyme; Cytochrome P450 2C19 (Homo sapiens), P33261; 96,000 tested, under 10 active;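 active means activation factor of at least 2 at 5 µM in the primary screen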;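 further: 0 = wells with 2.5 mM tranylcypromine and 1 = vehicle-only wells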
CYP2C19 inhib – blockers of cytochrome P450 2C19 activity – biochemical, luminescence, ADME assay, primary screen; P33261; CYP2C19 Supersomes, luciferin-H EGE luminescence, 30 min; inhibition, % at 5 µM; 96,000 tested, 21% active; AID 778, 2007;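 active means CYP2C19 inhibition above a set limit at 5 µM in the primary screen, cut at about 50% in these data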;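 further: plate controls were negative control wells for no effect and 2.5 mM tranylcypromine positive control for full effect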
CYP2C9 inhib – blockers of cytochrome P450 2C9 activity – biochemical, luminescence, ADME assay, primary screen | inhibition, % at 5 µM | 96,000 tested, 20% active | CYP2C9 Supersomes, luciferin-H conversion;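 active means blocking of liver enzyme CYP2C9 beyond about 50% at 5 µM, limit read from the data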
CYP2C9 activ – human CYP2C9 activators, primary screen, biochemical, luminescence. Cytochrome P450 2C9 (Homo sapiens), P11712. recombinant CYP2C9, luciferin-H conversion; hits give high values; factor 1 = untreated enzyme, 0 = blocked. activation factor at 5 µM. 96,000 tested, 1.4% active. AID 1024, 2008;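 active means activation factor of 2 or more for CYP2C9 at a 5 µM dose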;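 further: 0 = sulfaphenazole-blocked wells and 1 = vehicle-only wells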
Cav32 inh – Cav3.2 calcium influx blockers – cell-based, Fluo-4 calcium fluorescence, FDSS, MLSMR library, primary screen. Voltage-dependent T-type calcium channel subunit alpha-1H (Homo sapiens), O95180. Cav3.2-expressing cells; hits give low values. B-score at 10 µM. 100,000 tested, 4% active. AID 449739, 2010;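 active means single-dose well whose peak fluorescence ratio is a statistical outlier from its plate by either plate-standardised score or position-corrected B-score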
Numbers without * were called inactive; . = not tested or not shown. Hits are enriched below; roughly 27% of the tested compounds scored in any of these assays.

SMILES	CYP2C19 act	CYP2C19 inhib	CYP2C9 inhib	CYP2C9 activ	Cav32 inh
Cc1csc(NC(=O)c2c(-c3c(Cl)cccc3Cl)noc2C)n1	0.2	83.4*	88.9*	0.1	-0.82
Cc1ccc(-c2nc(CSCC(=O)N3CCN(c4ccccn4)CC3)c(C)o2)cc1	0.7	29.1	-60.2	1.6	-4.98*
Cc1ccccc1-n1c(SC(C)C(=O)N2CCN(C)CC2)nc2ccccc2c1=O (stereo not given)	1.1	-12.8	-7.6	1.1	.
O=C(c1ccccc1)N1CCN2C(=O)c3ccccc3C12c1ccc(Cl)cc1 (stereo not given)	0.4	62.6*	31.1	0.7	-8.39*
O=C(Nc1ccc2c(c1)OCO2)c1cccc2c1C(=O)N(Cc1cccnc1)C2	0.7	34.1	76.9*	0.2	-0.587
Cn1c(=O)c2c(-c3ccccc3F)c3c(nc2n(C)c1=O)-c1ccccc1C3O (stereo not given)	.	.	.	.	-0.911
CC(=O)NC(C)C(=O)OCC(=O)Nc1ccc(Br)cc1 (stereo not given)	0.5	53.8*	16.5	0.8	-0.0251
Cn1c(Cn2c(=O)sc3ccccc32)nnc1SCc1ccccc1F	0.5	52.3*	35.6	0.6	-0.147
CCn1cc(C(=O)NCc2ccco2)c(=O)c2cc(S(=O)(=O)N3CCCCCC3)ccc21	0.5	49.4	86.3*	0.1	-2.15
O=C1O/C(=C/C(=O)N2CCOCC2)c2ccccc21	.	.	.	.	0.163
Cc1c(O)cc2c(c1O)C(=O)CC(c1ccccc1)O2 (stereo not given)	.	.	.	.	-2.36
COc1ccc(C2C(=O)N(CCc3ccccc3)CC(=O)N2C2CCCCC2)cc1 (stereo not given)	0.9	14.2	30.2	0.7	-1.21
C=CCn1c(-c2cccc(Cl)c2)n[nH]c1=S	0.5	48.9	11.5	0.9	-0.451
C=CCn1c(-c2ccc(Cl)cc2)c[nH]c1=S	0.3	66.4*	42.3	0.6	-0.0894
CCOC(=O)N1CCN(C(=O)c2cn(-c3ccc(C)c(C)c3)c(=O)c3ccccc23)CC1	0.8	23.5	63.9*	0.4	1.45
CCn1cc(C(=O)C(F)(F)F)c2ccccc21	0.9	6.8	-131.4	2.3*	-1.27
COc1cc(C(Nc2ccccn2)c2ccc3ccc(C)nc3c2O)cc(OC)c1O (stereo not given)	0.9	10.9	11.8	0.9	0.384
C[C@H]1CC[C@@]2(O[C@@H](CCO)C[C@H](O)[C@H]2O)O1	.	.	.	.	0.0377
COc1ccc(C2/C=C\CN(S(=O)(=O)c3ccc(C)cc3)[C@H](Cc3ccccc3)C(=O)N2Cc2ccc(F)cc2)cc1 (stereo not given in full)	.	.	.	.	0.0262
Nc1cc(=O)[nH]c(SCc2nc3ccccc3n2Cc2ccccc2)n1	0.5	46.8	82.5*	0.2	-0.846
Cc1ccccc1-c1noc(C2CCCCC2)n1	1	3.5	7.2	0.9	-0.0656
Cn1c2ccccc2c(=O)n2c(=O)c3ccccc3cc12	0.3	68.0*	55.8*	0.4	0.0452
Cc1nn(-c2nc3ccccc3s2)c(C)c1Oc1ccccc1O	.	.	.	.	0.106
CCCCNC(=O)c1onc(CSc2ccccc2F)c1C(=O)O	1	-0.1	57.2*	0.4	-0.0545
CCCN(CCC)C(=O)c1ccc2c(c1)N(Cc1ccccc1)C(=O)CS2=O (stereo not given)	1.1	-7.2	86.1*	0.1	0.066
SMILES	CYP2C19 act	CYP2C19 inhib	CYP2C9 inhib	CYP2C9 activ	Cav32 inh
O=C(CSc1nnc(-c2cc3ccccc3cc2O)n1Cc1ccco1)c1ccc(F)cc1	0.1	94.0*	100.2*	0	-3.99*
COc1ccc(OCCSc2nnc3sc4ccccc4n23)cc1	0.5	47.0	0.0	1	-0.267
Clc1ccc(Cn2cc(/C=N/n3cnnc3)c3ccccc32)cc1	0.2	80.2*	39.8	0.6	0.181
N#CCc1nnc2n1-c1ccccc1CCC2	0.8	16.3	8.8	0.9	0.0968
COc1ccc(C)cc1NC(=O)C(=O)NCc1ccncc1	0.6	40.8	77.9*	0.2	0.958
COc1ccc(N(CC(=O)NCCSC(C)(C)C)S(C)(=O)=O)c(OC)c1	1	4.0	-1.8	1	1.05
COc1ccccc1N1CCN(C(=O)CSc2ccccc2)CC1	0.6	43.6	45.7	0.5	-1.01
